Most compounds without a hit are left out; they make up all but 12% or so of the library.
JMJD2A Tudor = inhibitors of human JMJD2A Tudor domain | O75164 | 4.4% of 390,000 active | AlphaScreen JMJD2A-Tudor / H3K4me3 peptide binding | Potency, µM (doses to about 114 µM), for the others: at the top dose activity change, negative = inhibition, actives largely listed as inhibitors | AID 504339; also: % is scaled to controls: 0 for no effect and ±100 for the full control effect; nearly all actives have a fitted effect of over 50% in size
L3MBTL1 block = L3MBTL1 (human) inhibition. Q9Y468. AlphaScreen L3MBTL1–H3K9me1 peptide binding. Potency, µM (titrated, usually from 57.1 µM), without a hit: at the highest dose activity, negative = inhibition, usual class: inhibitors. 0.66% of 230,000 active. AID 485360; also: % is scaled to controls: 0 for no effect and ±100 for the full control effect; nearly all actives have a fitted effect of over 60% in size
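Read-out is AlphaScreen signal from streptavidin donor and nickel chelate acceptor beads (10 ug/mL final each) bridging L3MBTL1 (50 nM) and biotinylated K9-monomethylated H3(1-15) peptide (75 nM), after 30 min compound exposure at room temperature.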
BAZ2B inh = BAZ2B (human) inhibition; Potency, µM (doses to about 114 µM), for inactives: at the top dose activity change, negative = inhibition, actives largely listed as inhibitors; 4.4% of 360,000 active; Q9UIF8; AlphaScreen BAZ2B-H3K14Ac peptide displacement; also: % is scaled to controls: 0 for no effect and ±100 for the full control effect; nearly all actives have a fitted effect of over 60% in size
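BAZ2B (50 nM) with biotin-H3(5-23)K14Ac peptide (50 nM) in PBS pH 7.4, 0.01% Tween-20, preformed 30 min, then compound 30 min at room temperature; top concentration 110uM. AlphaScreen streptavidin donor/nickel chelate acceptor beads (10 ug/mL final), 20 min dark, signal read.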
Sfp PPTase inh = blocks B. subtilis Sfp PPTase activity; Q9F4F7; Biochemical Sfp PPTase activity, qHTS; Potency, µM, without a hit: largest response in the series, negative = inhibition, hits mostly inhibitors; 3.5% of 310,000 active; AID 1490;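 also: the enzyme is Sfp with the accession as filed and its product quenches rhodamine fluorescence; 0% = enzyme reaction without inhibitor and -100% = no enzyme wells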
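Compounds were incubated with enzyme (final 15 nM) for 15 min at room temperature before substrate addition started the reaction. Fluorescence at 525 nm excitation, 598 nm emission was recorded immediately and after 30 minutes.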
HP1b binding inh = inhibitors of HP1-beta chromodomain binding to methylated histone tails; AlphaScreen HP1-beta / biotin-H3K9me3 peptide binding; Potency, µM (highest dose often 114 µM), for inactives: top-dose activity change, negative = inhibition, hits mostly inhibitors; 0.56% of 390,000 active; AID 540317; also: nearly all actives have a fitted effect of over 70% in size
Target sequence (P83916 whole entry, looked up): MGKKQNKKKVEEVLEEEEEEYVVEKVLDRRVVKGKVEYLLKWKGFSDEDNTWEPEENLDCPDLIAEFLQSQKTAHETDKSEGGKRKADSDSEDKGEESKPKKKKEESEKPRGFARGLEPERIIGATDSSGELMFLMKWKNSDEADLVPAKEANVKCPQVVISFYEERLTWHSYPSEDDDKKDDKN
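Compound inhibition of the preformed complex between 50 nM HP1-beta and 50 nM biotinylated H3K9me3 peptide was read by AlphaScreen. Buffer was PBS pH 7.4 with 0.01% Tween-20. Incubations ran 30 min at room temperature, with 10 ug/mL donor/acceptor beads.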
G9a block = blocks human histone lysine methyltransferase G9a; Q96KQ7; G9a H3K9 monomethylation, AlphaScreen, 2 h; Potency, µM (series often up to 102 µM), for inactives: at the top dose activity, negative = inhibition, actives largely listed as inhibitors; 8.8% of 350,000 active; AID 504332; also: % is scaled to controls: 0 for no effect and ±100 for the full control effect; nearly all actives have a fitted effect of over 75% in size
Target sequence (Q96KQ7 913-1193 limits assumed): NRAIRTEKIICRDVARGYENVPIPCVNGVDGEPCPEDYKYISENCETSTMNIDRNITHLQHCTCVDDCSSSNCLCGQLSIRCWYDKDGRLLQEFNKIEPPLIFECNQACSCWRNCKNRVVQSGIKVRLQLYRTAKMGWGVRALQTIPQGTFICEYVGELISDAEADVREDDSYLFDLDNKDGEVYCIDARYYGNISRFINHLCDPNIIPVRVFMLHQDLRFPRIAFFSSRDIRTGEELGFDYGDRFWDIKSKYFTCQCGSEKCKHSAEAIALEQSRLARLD
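Enzyme 20 nM + cpd, 15 min RT; add b-H3K9 pep 500 nM / SAM 20 uM; 2 h RT; anti-H3K9me1 Ab 0.5 ug/mL + SA donor / anti-rabbit acceptor beads 20 ug/mL each, 10 min; AlphaScreen read.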
The depositor's hits bear a star; ? = inconclusive; . = no result shown; [ ] = another dose, or the depositor's remark. Calls follow the shape of the dose curve; as a rule, active = well fitted curve in the direction sought with a large enough effect; inconclusive = small, poorly fitted or top-dose-only effect, or another doubt; inactive = no such curve, though single readings can be large; an effect the other way counts as inactive or inconclusive. Potency is read from the fitted curve at half-maximal effect.

SMILES	JMJD2A Tudor	L3MBTL1 block	BAZ2B inh	Sfp PPTase inh	HP1b binding inh	G9a block
COc1cc(-c2nc(=S)[nH][nH]2)cc(OC)c1OC	3.5µM*	10%	50µM*	50µM*	?	0.56µM*
N#Cc1nc(Nc2cc(Cl)cc(Cl)c2)nc(NC2CCCC2)n1	-5%	.	.	.	.	.
Cc1c(NC(=O)C(C)(C)Oc2ccc(Cl)cc2)cccc1-c1nc2ncccc2o1	-27%	.	-6%	.	15%	6%[59 µM]
Cc1ccc(S(=O)(=O)c2nc(-c3ccc(F)cc3)oc2SCC(=O)NCC2CCCO2)cc1 (stereo not given)	-10%	0%	5%	-15%	23%	?
Cc1ccc(C(=O)NNC(=S)NC(=O)c2ccccc2)cc1	-27%	.	.	.	5%	.
O=c1c(-c2cccs2)nc2cnc(Oc3cccc(Cl)c3)nc2n1C1CC1	.	.	.	-15%	.	-9%[12.7 µM]
Cc1nnc(C)n1/N=C/c1ccc(-c2ccccc2Cl)o1	?	.	-12%	-19%	-12%	50µM*
N#Cc1nc(-c2ccc(OCc3ccccc3)cc2)oc1NCCCn1ccnc1	28µM*	?	18µM*	?	45µM*	?
Nc1nc(CSc2nc3ccccc3[nH]2)cs1	21%[11.4 µM]	-1%	-6%	45µM*	1%	?
Cc1ccc(C=Nc2ccccc2C(N)=O)o1	-3%	33%	7%	-50%	29%	33%[59 µM]
COC(=O)C1=C(C)NC(=O)/C1=C\c1ccco1	-32%	-2%	?	-3%	1%	-50%
Cc1ccc(CNC(=O)C23CN(Cc4ccccc4)CC2C(c2ccc([N+](=O)[O-])cc2)=NO3)cc1 (stereo not given)	?	-16%	?	40µM*	0%	?
CCN(C(=O)CSc1nc2ccccc2n1Cc1ccccc1C#N)c1ccccc1	-15%	.	?	.	-15%	-12%[59 µM]
CCN1CCN(S(=O)(=O)Cc2ccccc2)CC1	-8%	-1%	-4%	1%	12%	14%[12.7 µM]
COc1ccc(S(=O)(=O)N2CCCCC2)cc1NC(=O)Cc1ccsc1	-12%	2%	9%	.	29%	22%[59 µM]
O=C1OCCC1Sc1nnc2c(n1)[nH]c1ccccc12 (stereo not given)	-10%	.	.	.	20%	.
Cc1cc(NC(=O)c2ccccc2)cc(NC(=O)c2ccccc2)c1C	-16%	0%	5%	1%	-16%	.
CCOC(=O)C1CCCN(C(=O)COC(=O)C2=COCCO2)C1 (stereo not given)	50µM*	0%	?	-3%	-3%	50µM*
O=C(Cc1ccc(F)cc1)Nc1cccc(-c2cn3c(n2)SCC3)c1	-21%	-21%	?	1%	-18%	10µM*
O=C(CSc1ccc([N+](=O)[O-])cn1)Nc1ccc2[nH]c(=O)[nH]c2c1	-10%	.	3%	-11%	3%	32µM*
O=C(CCC1CCCC1)NCCCN1CCOCC1	1%	5%	-2%	22%	24%	-11%[12.7 µM]
COc1ccc(Br)cc1CN(C)CC(=O)Nc1cccc(S(=O)(=O)N2CCCC2)c1	25µM*	-8%	.	.	?	.
COc1cccc(C(=O)Nc2cc(-c3cn4cccnc4n3)ccc2C)c1	1%	3%	-19%	16%	26%	32µM*
CC[C@H](C)[C@H](NC(=O)[C@H](N)Cc1ccc(O)cc1)C(=O)N[C@@H](CC(N)=O)C(=O)N[C@@H](CC(C)C)C(=O)N[C@H](C(=O)N[C@@H](C(=O)N[C@@H](CCCN=C(N)N)C(=O)N[C@@H](CCC(N)=O)C(=O)N[C@@H](CCCN=C(N)N)C(=O)N[C@H](Cc1ccc(O)cc1)C(N)=O)[C@@H](C)O)[C@@H](C)CC	.	.	.	-2%	.	.
Cc1ccc(C)c(NCc2n[nH]c(=S)n2-c2ccccc2)c1	?	6%	-2%	22%	-5%	.
SMILES	JMJD2A Tudor	L3MBTL1 block	BAZ2B inh	Sfp PPTase inh	HP1b binding inh	G9a block
COc1ccc(OC)c(Nc2c3ccccc3nc3ccccc23)c1	22µM*	.	50µM*	-18%	?	-16%[2.33 µM]
O=C(Nc1ccc(OC(F)(F)F)cc1)c1nc2ccccc2nc1N1CCCCC1	-28%	.	?	.	14%	?
CC(C)NC(=O)N(C)C[C@H]1Oc2c(NC(=O)C3CC3)cccc2C(=O)N([C@H](C)CO)C[C@@H]1C	-9%	6%	.	.	85%	.
CC(C)CN(C(=O)COC(=O)CSc1ccc(Br)cc1)C1CCS(=O)(=O)C1 (stereo not given)	-13%	6%	9%	.	5%	3%
CCOc1ccc(C(=O)Nc2ccc(-c3nc4ccccc4s3)c(C)c2)cc1OCC	-9%	.	0%	.	42%	1%[59 µM]
CCN(CC)c1ccc(NC(=O)c2cccc(C)c2OC)c(C)c1	40µM*	?	35µM*	-29%	?	3.5µM*
COC(=O)c1[nH]c2ccc(C)cc2c1NC(=O)CN1CCCc2ccccc21	-32%	-66%	?	7%	?	?
COc1ccccc1CNC(=O)[C@H](Cc1c[nH]c2ccccc12)NC(=O)[C@@H]1Cc2ccccc2CN1	-27%	-11%	?	23%	26%	13µM*
CSCSC1=C(C#N)C(c2ccc(Cl)cc2)C(C(C)=O)=C(C)N1 (stereo not given)	.	27%	11%	10µM*	.	7.9µM*
COc1ccc(Oc2ncc3nc(-c4ccccc4)c(=O)n(CCC#N)c3n2)cc1	.	.	.	1%	.	1%[12.7 µM]
COc1ccc(N2CCN(C(=O)CN(Cc3ccccc3)S(C)(=O)=O)CC2)cc1	-21%	.	-28%	-2%	11%	50µM*
COC(=O)Cc1c(C)c2ccc(OCC(=O)N(C)C3CCS(=O)(=O)C3)cc2oc1=O (stereo not given)	-5%	.	-9%	7%	37%	.
O=c1[nH]c(CSc2cccc[n+]2[O-])nc2ccccc12	-1%	5%	-4%	45µM*	47%	.
C(#Cc1ccccc1)C[N+]1(CC#Cc2ccccc2)CCCC1	-15%	7%	2%	1%	0%	19%[59 µM]
NNC(=O)c1ccc(OCC2CC(c3ccc(Cl)cc3)=NO2)cc1 (stereo not given)	-8%	.	-4%	19%	30%	?
O=C1COc2cc(S(=O)(=O)NCc3ccco3)c(Cl)cc2N1	-21%	32µM*	50µM*	.	24%[57 µM]	?
Cn1cnnc1SC1CCCCC1NS(=O)(=O)c1ccccc1 (stereo not given)	-10%	-7%	11%	12%	32%	3%[59 µM]
O=C(NCC(=O)N1CCN(C/C=C/c2ccccc2)CC1)c1ccc(OC(F)F)cc1	-12%	0%	1%	.	36%	1%[59 µM]
O=[N+]([O-])c1ccccc1N/N=C1\CC2CC=CC12 (stereo not given)	40µM*	?	13µM*	-11%	18µM*	11µM*
COc1cccc(NC(=O)CSc2nc(O)c(C)c(=O)n2-c2ccc(C)cc2)c1	79µM*	.	-20%	5%	0%	-3%
COC(=O)C1=C(C)N(c2cc(Cl)cc(Cl)c2)C(=O)C1	-20%	-1%	-4%	3%	11%	45µM*
Cc1ccc(S(=O)(=O)CCC(=O)OCC(=O)c2cc(C)ccc2C)cc1	1%	5%	2%	.	47%	24%[12.7 µM]
CCOC(=O)C1CCN(C(=O)c2cc3cc(F)ccc3[nH]2)CC1	-20%	.	-14%	5%	20%	24%

Assay outcomes as filed in PubChem.
